Source: PubChem BioAssay
PLK1 kinase inh: inhibitors of human PLK1 kinase; P53350; recombinant PLK1 kinase, TR-FRET peptide phosphorylation; inhibition, % at 10 µM; 97,000 tested, 0.53% active; AID 619;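 active = inhibition of 50% or more in the single-concentration screen; inactive = inhibition below 50%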
sEH inhibitor: inhibitors of human soluble epoxide hydrolase | recombinant human sEH enzymatic activity assay | inhibition, % at 2 µM | P34913 | 91,000 tested, 0.34% active | AID 707; in the data active = inhibition above about 80%
Target sequence (P34913 whole entry, looked up): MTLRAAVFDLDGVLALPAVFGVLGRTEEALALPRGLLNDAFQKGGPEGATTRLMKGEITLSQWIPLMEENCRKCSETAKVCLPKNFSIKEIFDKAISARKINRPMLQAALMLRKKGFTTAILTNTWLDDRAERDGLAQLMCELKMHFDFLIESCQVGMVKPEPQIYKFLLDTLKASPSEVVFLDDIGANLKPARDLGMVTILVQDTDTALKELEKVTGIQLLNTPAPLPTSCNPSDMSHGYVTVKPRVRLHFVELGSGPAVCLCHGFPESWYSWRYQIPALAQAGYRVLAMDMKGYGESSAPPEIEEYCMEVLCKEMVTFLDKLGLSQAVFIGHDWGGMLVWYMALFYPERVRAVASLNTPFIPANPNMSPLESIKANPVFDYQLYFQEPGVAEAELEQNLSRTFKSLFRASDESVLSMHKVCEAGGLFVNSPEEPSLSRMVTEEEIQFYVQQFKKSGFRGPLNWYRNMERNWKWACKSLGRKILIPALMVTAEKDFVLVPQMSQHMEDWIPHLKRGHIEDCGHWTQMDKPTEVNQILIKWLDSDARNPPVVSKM
Plk1 PBD FP: Plk1 (human) PBD binding inhibition. P53350. Plk1 PBD phosphopeptide binding, fluorescence polarization. inhibition, %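 (tested at about 20 µM)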. 97,000 tested, 0.13% active. AID 693; in the data active = inhibition above about 34%, passing the limit was not always enough
sEH act: soluble epoxide hydrolase (human) activation; 91,000 tested, 0.04% active; purified human sEH enzymatic activity, activator screen; activation, % at 2 µM; P34913; in the data active = activation above about 37%
EphB4 ephrin blk: antagonists of human EphB4-ephrin-B2 interaction. 97,000 tested, 0.15% active. inhibition, % at 7 µM. P54760. EphB4 LBD / TNYL-RAW-Alexa532 peptide, fluorescence polarization;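 active = inhibition above the screen-wide mean inhibition plus 3 SD, cut at about 15% in these data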
PLK1 confirm: PLK1 (human) kinase inhibition, confirmed | inhibition, % at 10 µM | recombinant PLK1 kinase, TR-FRET peptide phosphorylation | 210 tested, 20% active | shares compounds with PLK1 kinase inh;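 active = inhibition at or above 50% in each of two repeat confirmation tests; inconclusive = one repeat below 50% inhibition, the other above; inactive = both repeats at or below 50% inhibition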
Plk1 interf: Plk1 assay compound interference counter-screen hit; shares compounds with PLK1 kinase inh; 210 tested, under 10 active; Plk1 TR-FRET assay interference, compound added post-reaction; inhibition (interference), % at 10 µM; AID 756;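 active = both duplicate runs show 50% or greater inhibition; inconclusive = only one duplicate run shows over 50% inhibition; inactive = both runs show under 50% inhibition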
Each line names hits and unclear results; the compound was inactive in the other large screens (follow-up assays come after a bar, where shown). Hits are enriched below; roughly 1% of the tested compounds scored in any of these assays.

CCn1c(SC)nnc1-c1c[nH]c2ccccc12	PLK1 kinase inh 77 (no result: sEH inhibitor, sEH act) | PLK1 confirm inactive | Plk1 interf inactive
CCOc1ccc(C2=Nn3c(nnc3-c3ccc(OC)cc3)SC2)cc1	none
Nc1nc(SCc2nc(-c3ccccc3)no2)[nH]c(=O)c1-c1ccccc1	none
CCn1c(SCc2ccc(C(=O)OC)o2)nnc1-c1c[nH]c2ccccc12	PLK1 kinase inh 73 (no result: sEH inhibitor, sEH act) | PLK1 confirm inactive | Plk1 interf inactive
COc1cccc(-n2c(SC)nnc2-c2c[nH]c3ccccc23)c1	none
COCCn1c(SC)nnc1-c1c[nH]c2ccccc12	PLK1 kinase inh 73 (no result: sEH inhibitor, sEH act) | PLK1 confirm inactive | Plk1 interf inactive
COc1ccccc1N1CCN(S(=O)(=O)c2ccc(F)cc2)CC1	PLK1 kinase inh 82 | PLK1 confirm inactive | Plk1 interf inactive
COc1ccc(OCc2nnc3n2N=C(c2ccc(C)cc2)CS3)cc1	PLK1 kinase inh 72 (no result: sEH inhibitor, sEH act) | PLK1 confirm inactive | Plk1 interf inactive
COCCNC(=O)CS(=O)Cc1nc(-c2ccc(OC)cc2)oc1C (stereo unspecified)	PLK1 kinase inh 71 (no result: sEH inhibitor, sEH act) | PLK1 confirm inactive | Plk1 interf inactive
CCSc1nnc(NC(=O)C(C)C)s1	PLK1 kinase inh 71 (no result: sEH inhibitor, sEH act) | PLK1 confirm inactive | Plk1 interf inactive
CC1(C)C(N(O)C(=O)Nc2ccc(Cl)cc2)N(c2ccc(Cl)cc2)C(=O)N1CC(=O)NN (stereo unspecified)	none
Cn1c(SCc2cccnc2)nnc1-c1c[nH]c2ccccc12	PLK1 kinase inh 74 (no result: sEH inhibitor, sEH act) | PLK1 confirm inactive | Plk1 interf inactive
Cc1ccc(C)c(NC(=O)CCC(=O)NNC(=O)c2cccc([N+](=O)[O-])c2)c1	none
N#Cc1c(-c2ccc3c(c2)OCO3)csc1N	PLK1 kinase inh 72 | PLK1 confirm 66 | Plk1 interf inactive
O=C(CSc1n[nH]c(-c2ccc(Cl)cc2Cl)n1)Nc1ccccn1	PLK1 kinase inh 78 | PLK1 confirm 74 | Plk1 interf inactive
O=C(CSc1nc(-c2ccccc2)cc(=O)[nH]1)Nc1ccccn1	none
O=C(Cn1cnc2ccccc2c1=O)Nc1nnc(SCc2ccccc2)s1	none
Cc1cccc(C)c1OC(=O)CN(c1ccc(Cl)cc1)S(C)(=O)=O	none (no result: sEH inhibitor, sEH act)
Cc1cccnc1Nc1nc(-c2ccc(O)cc2O)cs1	none (no result: sEH inhibitor, sEH act)
O=C(O)C1CCCCC1C(=O)NCc1cn2ccccc2n1 (stereo unspecified)	PLK1 kinase inh 71 (no result: sEH inhibitor, sEH act) | PLK1 confirm inactive | Plk1 interf inactive
Cc1ccc(S(=O)(=O)N2CCOCC2)cc1C(=O)OCC(=O)N1c2ccccc2NC(=O)C1(C)C	none
COc1cccc(-c2nc(CS(=O)CC(=O)NCc3ccc4c(c3)OCO4)c(C)o2)c1 (stereo unspecified)	PLK1 kinase inh 75 (no result: sEH inhibitor, sEH act) | PLK1 confirm inactive | Plk1 interf inactive
COc1ccc(OCc2nnc3n2N=C(c2ccc(OC)cc2)CS3)cc1	PLK1 kinase inh 83 (no result: sEH inhibitor, sEH act) | PLK1 confirm inactive | Plk1 interf inactive
CCOC(=O)N1CCN(c2c(N3CCc4ccccc43)c(=O)c2=O)CC1	PLK1 kinase inh 77 (no result: sEH inhibitor, sEH act) | PLK1 confirm inactive | Plk1 interf inactive
COc1ccc(-n2nnnc2-c2cnc3cc4c(cc3c2C)OCO4)cc1	none
NS(=O)(=O)c1ccc(Nc2nc(-c3ccc(O)cc3O)cs2)cc1	PLK1 kinase inh 72 | PLK1 confirm inconclusive | Plk1 interf inactive
COc1ccc2c(c1OC)C(=O)OC2CC(=O)c1ccc(O)c(O)c1 (stereo unspecified)	none
Cc1cc2c(ccc3[nH]onc32)n1	PLK1 kinase inh 72 | PLK1 confirm inactive | Plk1 interf inactive
Cc1cccc(-c2nc(CS(=O)CC(=O)N3CCc4ccccc4C3)c(C)o2)c1 (stereo unspecified)	none
COc1ccc(S(=O)(=O)CC(O)CN2CCCC2=O)cc1 (stereo unspecified)	none
Cc1ccc2c(c1)/C(=N/OC(=O)c1ccc(F)cc1)CCS2	PLK1 kinase inh 124 | PLK1 confirm inactive | Plk1 interf inactive
O=C(NCCCn1ccnc1)Nc1cccc(Cl)c1	none
CC(C)CNC(=O)c1ccccc1NC(=O)Nc1ccccc1	none
CCOC(=O)N1CCN(C(=O)CS(=O)Cc2nc(-c3cccc(C)c3)oc2C)CC1 (stereo unspecified)	PLK1 kinase inh 75 (no result: sEH inhibitor, sEH act) | PLK1 confirm inactive | Plk1 interf inactive
Cc1[nH]nc2c1C1(CCN(Cc3ccccc3)CC1)C(C#N)=C(N)O2	PLK1 kinase inh 72 | PLK1 confirm 70 | Plk1 interf inactive
